# Experimental data taken from PubChem BioAssay AID778 (Sanford-Burnham Center for Chemical Genomics, 2007).
# The campaign covered roughly 96,000 compounds. About 20,000 (21%) were called active.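 Rule for the calls: active = CYP2C19 inhibition above a set limit at 5 µM in the primary screen (cut at about 50% in these data); inactive = the rest.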 The list is a sample of the results.
# Target: Cytochrome P450 2C19 (Homo sapiens) (UniProt P33261)
# Assay: blockers of cytochrome P450 2C19 activity – biochemical, luminescence, ADME assay, primary screen (AID 778);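 note: plate controls were negative control wells for no effect and 2.5 mM tranylcypromine positive control for full effect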
# Settings: CYP2C19 Supersomes, luciferin-H EGE luminescence, 30 min; at 5 µM; stronger effect = higher value
# Cytochrome P450 2C19 (Homo sapiens), sequence (P33261 whole entry, looked up): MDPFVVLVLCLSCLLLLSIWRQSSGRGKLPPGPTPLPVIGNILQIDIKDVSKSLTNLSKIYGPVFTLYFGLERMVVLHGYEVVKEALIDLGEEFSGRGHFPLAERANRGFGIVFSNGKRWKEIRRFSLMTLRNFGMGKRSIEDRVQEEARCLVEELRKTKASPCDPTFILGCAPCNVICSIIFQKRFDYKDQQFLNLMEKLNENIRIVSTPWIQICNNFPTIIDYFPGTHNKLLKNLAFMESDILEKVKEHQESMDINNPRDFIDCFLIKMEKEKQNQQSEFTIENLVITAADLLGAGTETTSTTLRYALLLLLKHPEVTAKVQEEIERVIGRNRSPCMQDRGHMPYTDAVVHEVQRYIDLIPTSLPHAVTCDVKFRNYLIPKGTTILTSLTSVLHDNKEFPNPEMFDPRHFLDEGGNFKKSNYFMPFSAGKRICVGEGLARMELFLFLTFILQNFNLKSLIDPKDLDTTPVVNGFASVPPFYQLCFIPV
row,Compound,inhibition
1,COc1ccc(-n2nnc3c(=O)n(CC(=O)OCc4ccccc4)cnc32)cc1,3.9% (inactive)
2,N#Cc1nc(COc2ccc(-c3ccccc3)cc2)oc1NCc1cccnc1,51.7% (active)
3,O=C(NCN1CCN(CCO)CC1)c1cnccn1,-8.6% (inactive)
4,O=C(c1cc2c(s1)CCC2)N1CCN(c2ccccc2)CC1,48.8% (inactive)
5,COCCCNC(=O)c1ccc2c(c1)ncn2-c1ccccc1OC,1.5% (inactive)
6,O=C(C(Cc1ccccc1)n1cccc1)N1CCN(C2CCCCC2)CC1 (stereo unspecified),98.1% (active)
7,O=S(=O)(O)CCN1CCOCC1,2.1% (inactive)
8,O=c1c2ccccc2nc2n1C(CSc1ccc(F)cc1)CN2 (stereo unspecified),-3.9% (inactive)
9,COc1cc(/C=C(\C#N)c2nc3c(s2)CC(C)CC3)ccc1O (stereo unspecified),2.4% (inactive)
10,COc1ccc2nc(SCC(=O)Nc3c(C)cc(C)cc3C)[nH]c2c1,64.3% (active)
11,O=C(CSc1nnc(Cc2ccccc2)n1-c1ccccc1)N1CCOCC1,8.2% (inactive)
12,CCCC(NC(=O)c1ccccc1)c1nc2ccccc2n1Cc1ccc(C(=O)OC)o1 (stereo unspecified),2.7% (inactive)
13,CCCNC(=S)NC1CC2CCCC(C1)N2CC(C)C (stereo unspecified),6.3% (inactive)
14,Cc1cccc(NC(=O)CSC(N)=O)c1C,17.7% (inactive)
15,Brc1ccc(C2=CC(c3ccco3)n3ncnc3N2)cc1 (stereo unspecified),33% (inactive)
16,CC(Oc1ccc(Cl)cc1Cl)C(=O)/C=C/N(C)C (stereo unspecified),60.1% (active)
17,CCCC(=O)C1CCN(Cc2ccccc2)CC1,30.5% (inactive)
18,CCC(C)N1C(=O)S/C(=C/c2ccc(Sc3nc4ccccc4[nH]3)o2)C1=O (stereo unspecified),43.3% (inactive)
19,CCCn1c(C(O)c2cc(OC)ccc2OC)nc2ccccc21 (stereo unspecified),74.3% (active)
20,O=C1CC(c2cccc(Br)c2)C2=C(CCCC2=O)N1 (stereo unspecified),11.9% (inactive)
21,c1ccc(CSc2ncnc3c2sc2nc(N4CCOCC4)c4c(c23)CCCC4)cc1,4% (inactive)

row,Compound,inhibition
1,C=CCNC(=O)CCCOc1cccc(C)c1,17.5% (inactive)
2,C=C(C)COc1ccc(-c2n[nH]c(C)c2-c2ccccc2OC)c(O)c1,43.5% (inactive)
3,CC(=O)Nc1ccc(NC(=O)c2sc3nc4c(c(-c5ccc(C)cc5)c3c2N)CCC4)cc1,-6.7% (inactive)
4,Oc1ccccc1/C=N/n1c(-c2cccs2)n[nH]c1=S,-14.5% (inactive)
5,COc1ccc2[nH]cc(/C=C(/C#N)S(=O)(=O)c3ccccc3)c2c1,99.8% (active)
6,Cc1ccc(C2NC(=S)NC3=C2N2CCC3CC2)cc1 (stereo unspecified),-8.9% (inactive)
7,Cc1ccc(N2C(=O)CC(Sc3ncn[nH]3)C2=O)cc1 (stereo unspecified),5.4% (inactive)
8,O=C(Nc1nnc(SCc2ccc(Cl)cc2Cl)s1)C1COc2ccccc2O1 (stereo unspecified),38.1% (inactive)
9,Cc1cc(C)c(S(=O)(=O)NCCCN2CCOCC2)cc1Br,53.9% (active)
10,C=CCn1c(=S)[nH]c2nc3c(cc2c1=O)COC(C)(C)C3,41.9% (inactive)
11,O=[N+]([O-])c1ccccc1NCc1ccc(Cl)cc1,21% (inactive)
12,Cc1cc(O)ccc1-c1cnc2ccccc2n1,60.7% (active)
13,CC(C)COC(=O)C1C2C=CC3(CN(C(C)c4ccc(Br)cc4)C(=O)C13)O2 (stereo unspecified),31% (inactive)
14,Cc1cccc2cc(C#N)c(N3CCCC3)nc12,1.4% (inactive)
15,CC(=NCc1ccco1)C1=C(O)c2ccccc2C1=O,81.8% (active)
16,O=C(Nc1nsc(-c2ccccc2)n1)c1ccncc1,93.3% (active)
17,O=C(CCCOc1ccccc1)NCc1ccco1,36.6% (inactive)
18,CC1(C)CC(=O)C(C=NCCC2=CCCCC2)=C(O)C1,9.5% (inactive)
19,N#Cc1nc(Cc2cccc3ccccc23)oc1NCc1ccc2c(c1)OCO2,48.7% (inactive)
20,Cc1oc(-c2ccccc2F)nc1CS(=O)(=O)CC(=O)NCCCN(C)C1CCCCC1,-10.6% (inactive)
21,CCN(c1ccccc1)S(=O)(=O)c1ccc(N)cc1,12.9% (inactive)

row,Compound,inhibition
1,CC(c1nnc(SCC(=O)Nc2sccc2C#N)n1-c1ccc(Cl)cc1)N(C)C (stereo unspecified),31.1% (inactive)
2,CC(C)C(=O)N1CCN(c2nc(-c3ccccc3)c3c(c2C#N)CC(C)(C)OC3)CC1,95.4% (active)
3,COC(=O)Nc1ncc(CN2C(=O)c3ccccc3C2=O)s1,8.1% (inactive)
4,Cc1cccc(NC(=O)C2CCN(S(=O)(=O)c3cccc4cccnc34)CC2)c1,40.7% (inactive)
5,N/C(=N\OC(=O)Nc1ccc(Cl)c(Cl)c1)c1ncc(C(F)(F)F)cc1Cl,-13.4% (inactive)
6,O=C(Nc1ccc2ccccc2c1)Nc1ccc2snnc2c1,5.2% (inactive)
7,CCOc1ccc(C(=O)N(Cc2ccc(N(C)C)cc2)C2CCS(=O)(=O)C2)cc1 (stereo unspecified),58.6% (active)
8,CCN(CC)S(=O)(=O)c1ccc2nc(COC(=O)c3n[nH]c4ccccc34)[nH]c2c1,9.5% (inactive)
9,O=C(Nc1ccc(N2CCN(C(=O)c3ccccc3)CC2)c(Cl)c1)c1cccnc1,22.7% (inactive)
10,O=C(NCc1ccco1)c1cccn2c(=O)c3c4c(sc3nc12)CCCC4,45.2% (inactive)
11,Cc1nc(NCc2ccccc2)c(C(N)=O)c2c1COC(C)(C)C2,48.5% (inactive)
12,C/C(=C\C(=O)c1cccnc1)Nc1ccc(C)c(C)c1,37.2% (inactive)
13,O=C(NCCc1ccco1)c1nn(Cc2ccccc2)c(=O)c2ccccc12,-8.3% (inactive)
14,COc1ccc(-c2nnc(SCC(=O)NC3CCCCC3)o2)cc1OC,56.3% (active)
15,CC(C)NS(=O)(=O)c1ccc(CCC(=O)N2CCOCC2)cc1,14.2% (inactive)
16,CC1(C)COC(c2cccn2Cc2ccccc2Cl)=N1,2.4% (inactive)
17,Cc1ccccc1OCc1nnc(SCC(=O)N2c3ccccc3Sc3ccc(Cl)cc32)o1,12% (inactive)
18,CC(=O)NS(=O)(=O)c1ccc(NC(=S)NC(=O)C(C)(C)C)cc1,-2.4% (inactive)
19,CC(=O)Nc1cccc(/C(C)=N/NC(=O)c2ccccc2Cl)c1,10.9% (inactive)
